GalR3 antag = human GalR3 antagonism. O60755. HEK293 GalR3-CNG cAMP membrane potential fluorescence; galR3 body fused to GalR1 C-terminus. inhibition, % at 3 µM. 360,000 compounds, 0.44% hits;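 active = inhibition above the screen-wide average plus 3 SD, cut at about 13% in these data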;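 also: forskolin and galanin both at EC90 stimulate the cells; cAMP rise reported by CNG channel membrane potential dye signal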
Target sequence (O60755 1-299 limits assumed): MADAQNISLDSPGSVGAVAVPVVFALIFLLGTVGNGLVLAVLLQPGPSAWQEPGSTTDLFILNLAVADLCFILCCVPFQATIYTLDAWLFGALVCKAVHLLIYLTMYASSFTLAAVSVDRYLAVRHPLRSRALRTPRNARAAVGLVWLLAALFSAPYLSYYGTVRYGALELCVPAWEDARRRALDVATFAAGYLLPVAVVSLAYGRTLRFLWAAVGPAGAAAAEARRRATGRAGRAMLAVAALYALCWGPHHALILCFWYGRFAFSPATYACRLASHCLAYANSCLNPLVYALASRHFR
Env fusion inh = inhibitors of HIV Env-mediated cell fusion; HeLa-JRFL Env/CEM21 cell fusion, luciferase; inhibition, % at 12.3 µM; 360,000 compounds, 1.1% hits;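 active = mean replicate inhibition score of at least 50 and every replicate individually at or above 50; inconclusive = only one of the two criteria met; inactive = mean below 50 and not all replicates reaching 50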
NR2F2 inh = inhibitors of human COUP-TFII (NR2F2); P24468; HEK293T NGFI-A luciferase reporter, luminescence; inhibition, % at 8.6 µM; 370,000 compounds, 0.7% hits;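 active = inhibition above a per-plate cutoff, mean inhibition of test wells between control levels plus 3 SD, cut at about 38% in these data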;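 also: cells cotransfected with COUP-TFII expression vector driving the NGFI-A reporter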
aDG glyco act = increases alpha dystroglycan glycosylation; Pro5-aDG cells, alpha-DG glycosylation AlphaScreen (IIH6); 0% Pro5, 100% B10-LARGE cell signal; activation, % at 10 µM; 360,000 compounds, 0.22% hits; AID 624168;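 active = activation of at least 8% versus controls, or a plate z-score of at least 8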;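 also: Pro5 are CHO cells carrying HIG-tagged alpha-DG that lacks glycosylation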
Gli-Sufu block = Gli-Sufu pathway antagonism | Sufu-KO-LIGHT fibroblasts, Gli luciferase reporter luminescence | 340,000 compounds, 0.74% hits | inhibition, % at 5 µM;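 active = inhibition above about 55%, limit read from the data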
Numbers stand for hits; [ ] = another dose, or the depositor's remark. Rows were chosen to be rich in hits. Some 2.1% of all compounds tested hit in one or more screens of this group.

What do the screens show for `Cc1cc(O)c(C(=O)/C=C/c2cccc([N+](=O)[O-])c2)c(=O)o1`?
GalR3 antag: inactive; Env fusion inh: inactive; NR2F2 inh: inactive; aDG glyco act: inactive; Gli-Sufu block: inactive

Results for COc1ccc(-c2cn[nH]c2-c2ccc(OCc3ccc([N+](=O)[O-])cc3)cc2O)cc1 ?
GalR3 antag: inactive; Env fusion inh: 73.0; NR2F2 inh: inactive; aDG glyco act: inactive; Gli-Sufu block: inactive

How did O=C(N/N=C\c1c(O)ccc2ccccc12)c1cncc(Br)c1 do in these assays?
GalR3 antag: inactive; Env fusion inh: inactive; NR2F2 inh: inactive; aDG glyco act: inactive; Gli-Sufu block: 85

What do the screens show for `C=CCOC(=O)[C@H]1[C@@H]2C(=O)O[C@@H](c3ccccc3)[C@@H](c3ccccc3)N2[C@@H](c2ccc(OCCOC(=O)[C@H]3C[C@H]4C(=O)N[C@@H](CC(C)C)C(=O)N4[C@H]3c3cccc(OCCO)c3)cc2)[C@]12C(=O)Nc1ccccc12`?
Env fusion inh: inactive

What do the screens show for `CO[C@@H]1CN(C)C(=O)c2cc(NC(=O)C3CCCC3)ccc2OC[C@H](C)N(C(C)=O)C[C@@H]1C`?
Env fusion inh: inactive

How did Cc1noc(C)c1NC(=O)N(C)C[C@@H]1Oc2ccc(NC(=O)NC(C)C)cc2CC(=O)N([C@@H](C)CO)C[C@H]1C do in these assays?
Env fusion inh: inactive

What do the screens show for `CC(=O)Nc1ccc2c(c1)C(=O)N(C)[C@@H]1CC[C@@H](CC(=O)NCc3ccc4c(c3)OCO4)O[C@H]1CO2`?
Env fusion inh: inactive

How did COCC(=O)N(C)C[C@H]1Oc2ncc(-c3ccc(F)cc3)cc2C(=O)N([C@H](C)CO)C[C@@H]1C do in these assays?
Env fusion inh: inactive

How did CN1CCN(c2ccc(NC(=O)c3ccc(-c4ccc(Cl)cc4)o3)cc2)CC1 do in these assays?
GalR3 antag: inactive; Env fusion inh: inactive; NR2F2 inh: inactive; aDG glyco act: 5.5; Gli-Sufu block: inactive

How did O=C(N/N=C/c1ccc(-n2ccnc2)cc1)c1cccs1 do in these assays?
GalR3 antag: inactive; Env fusion inh: 75.4; NR2F2 inh: inactive; aDG glyco act: inactive; Gli-Sufu block: inactive

How did C[C@@H]1CN([C@@H](C)CO)C(=O)c2cc(NS(=O)(=O)c3cn(C)cn3)ccc2O[C@H]1CN(C)C(=O)Nc1ccccc1 do in these assays?
Env fusion inh: inactive

What do the screens show for `COC(=O)c1ccc(CC2(C)C(=O)Nc3ccc(-c4cccc(C(F)(F)F)c4)cc32)o1` (stereo not given)?
GalR3 antag: inactive; Env fusion inh: 64.8; NR2F2 inh: inactive; aDG glyco act: inactive

Results for CC(C)(C)c1ccc(Cn2c(=N)n(CC(O)c3ccco3)c3ccccc32)cc1 (stereo not given) ?
aDG glyco act: inactive; Gli-Sufu block: 64.8

Results for Cc1noc(C)c1NC(=O)Nc1ccc2c(c1)C(=O)N([C@H](C)CO)C[C@H](C)[C@H](CN(C)Cc1ccc(C(F)(F)F)cc1)OCCCC[C@H](C)O2 ?
Env fusion inh: inactive

How did CS(=O)(=O)Nc1ccc2c(c1)[C@H]1C[C@H](CC(=O)NCc3ccc(-c4ccccc4)cc3)O[C@H](CO)[C@H]1O2 do in these assays?
Env fusion inh: 77.8[16.7 µM]

How did COc1ccccc1NC(=O)N[C@H]1C=C[C@H](CC(=O)N[C@H](C)c2ccccc2)O[C@@H]1CO do in these assays?
Env fusion inh: inactive

How did COc1cccc(S(=O)(=O)N(C)C[C@H]2Oc3cc(C4=CCCC4)ccc3S(=O)(=O)N([C@H](C)CO)C[C@@H]2C)c1 do in these assays?
Env fusion inh: 63.1[16.7 µM]

How did CN1c2ccccc2N(C)C1(C)c1ccccc1 do in these assays?
GalR3 antag: inactive; Env fusion inh: inactive; NR2F2 inh: inactive; aDG glyco act: inactive; Gli-Sufu block: 61

Results for COc1ccc(N(CC(=O)NCCSC2CCCCC2)S(=O)(=O)c2ccccc2)c(OC)c1 ?
GalR3 antag: inactive; Env fusion inh: 64.1; NR2F2 inh: inactive; aDG glyco act: inactive

How did CC[C@@]1(C(=O)OC)N[C@H](CN(C)C(=O)Nc2ccccc2)[C@@H]2C(=O)N(Cc3ccccc3)C(=O)[C@@H]21 do in these assays?
GalR3 antag: inactive; Env fusion inh: 60; NR2F2 inh: inactive; aDG glyco act: inactive; Gli-Sufu block: inactive

How did O=C(Nc1ccc([N+](=O)[O-])cc1)Nc1ccc(Cl)cc1F do in these assays?
GalR3 antag: inactive; Env fusion inh: 66.0; NR2F2 inh: inactive; aDG glyco act: inactive; Gli-Sufu block: inactive

What do the screens show for `C[C@@H]1CCCCO[C@H](CN(C)C(=O)Cc2ccccc2)[C@@H](C)CN([C@@H](C)CO)C(=O)c2cc(NC(=O)Nc3ccc(C(F)(F)F)cc3)ccc2O1`?
Env fusion inh: 62.5[16.7 µM]

What do the screens show for `COc1ccc(S(=O)(=O)NC[C@@H]2CC[C@H]3[C@H](CN3Cc3cc(F)ccc3F)O2)cc1`?
Env fusion inh: 60[16.7 µM]

How did CCc1ccc(C2CC3C(CN2S(=O)(=O)c2ccc(C)cc2)[C@@H](O)C[C@@H](c2ccc(CC)cc2)N3S(=O)(=O)c2ccc(C)cc2)cc1 (stereo not given in full) do in these assays?
GalR3 antag: inactive; Env fusion inh: 60.6; NR2F2 inh: inactive; aDG glyco act: inactive

Results for CC(C)NC(=O)Nc1ccc2c(c1)C(=O)N([C@@H](C)CO)C[C@@H](C)[C@@H](CN(C)C(=O)Nc1ccc(F)cc1)OCCCC[C@@H](C)O2 ?
Env fusion inh: 80.3[16.7 µM]

Results for C[C@@H]1CCCCO[C@H](CN(C)C(=O)CCC(F)(F)F)[C@H](C)CN([C@H](C)CO)C(=O)c2cc(NS(=O)(=O)c3cccs3)ccc2O1 ?
Env fusion inh: inactive

Results for C[C@H](CO)N1C[C@H](C)[C@H](CN(C)C(=O)Nc2cccc3ccccc23)Oc2ccc(NC(=O)CCCCCC(=O)Nc3ccccc3N)cc2CC1=O ?
Env fusion inh: inactive

Results for Cc1ccc(/C=N/Nc2cn[nH]c(=O)n2)o1 ?
GalR3 antag: inactive; Env fusion inh: inactive; NR2F2 inh: inactive; aDG glyco act: inactive; Gli-Sufu block: inactive

How did CN(C)c1ccc(Cc2ccc(N(C)C)cc2)cc1 do in these assays?
GalR3 antag: inactive; NR2F2 inh: inactive; aDG glyco act: inactive; Gli-Sufu block: inactive

What do the screens show for `Cc1ccc(S(=O)(=O)Nc2ccc3c(c2)CC(=O)N([C@H](C)CO)C[C@H](C)[C@H](CN(C)S(=O)(=O)c2ccccc2)O3)cc1`?
Env fusion inh: 80.2[16.7 µM]
